Records with an inconclusive call do not appear. Values without a mark were called inactive. The call rests on the fitted dose curve; in most records, active means well fitted curve in the direction sought with a large enough effect in the repeat runs; inconclusive means weak or mixed curves; inactive means no such curve, though single readings can be large; an effect the other way counts as inactive or inconclusive.
Tested on: not listed separately
Assay: qHTS assay to identify small molecule antagonists of the estrogen related receptor (ERR) signaling pathway from Tox21 library - cell viability counter screen (AID 1224834); further: nearly all actives have a fitted effect of over 30% in size
Conditions: ERR reporter cells viability, CellTiter-Fluor, 17.5 h; series mostly up to 92.4 µM; viability change, negative = cytotoxic: at the top concentration
Outline: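 CellTiter-Fluor fluorescence, read after 30 min at 37 C, measures viability of ERR cells. Cells plated at 2,000/well and incubated 6 h before pin-tool compound addition, then exposed 17.5 hours at 37 C.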
On the % scale 0 is the no-effect control and ±100 the full control effect.

Compound | viability change, negative = cytotoxic
CCS(=O)(=O)c1ccc(OC)c(C(=O)OC)c1 | 2.54% [at 42.5 µM]
CC1=CC(C)C(C=O)CC1 (configuration not stated) | 1.2%
CCOC(=O)C(=O)OCC | 0.862%
Cn1c(N)c(N=O)c(=O)n(C)c1=O | -1.21%
Cc1sccc1Br | 2.09% [at 42.5 µM]
CCCCCSCCCCC | 7.55%
CC(=O)OCC(=O)[C@@]1(O)CCC2C3CCC4=CC(=O)CC[C@]4(C)C3[C@@H](O)C[C@@]21C (some centres not stated) | 0.753% [at 42.5 µM]
O=Cc1cccc([N+](=O)[O-])c1 | 1.78%
CN(C(=O)c1c(O)c2ccccc2n(C)c1=O)c1ccccc1 | 0.974% [at 42.5 µM]
CC(C)CCCC(C)N (configuration not stated) | 3.52% [at 42.5 µM]
CCCCOCCOCCOCCCC | -0.477%
NS(=O)(=O)c1cc(C(=O)O)cc(N2CCCC2)c1Oc1ccccc1 | 8.97% [at 42.5 µM]

Target: Luciferin 4-monooxygenase (Photinus pyralis) (UniProt P08659)
Sequence (P08659 whole entry, looked up): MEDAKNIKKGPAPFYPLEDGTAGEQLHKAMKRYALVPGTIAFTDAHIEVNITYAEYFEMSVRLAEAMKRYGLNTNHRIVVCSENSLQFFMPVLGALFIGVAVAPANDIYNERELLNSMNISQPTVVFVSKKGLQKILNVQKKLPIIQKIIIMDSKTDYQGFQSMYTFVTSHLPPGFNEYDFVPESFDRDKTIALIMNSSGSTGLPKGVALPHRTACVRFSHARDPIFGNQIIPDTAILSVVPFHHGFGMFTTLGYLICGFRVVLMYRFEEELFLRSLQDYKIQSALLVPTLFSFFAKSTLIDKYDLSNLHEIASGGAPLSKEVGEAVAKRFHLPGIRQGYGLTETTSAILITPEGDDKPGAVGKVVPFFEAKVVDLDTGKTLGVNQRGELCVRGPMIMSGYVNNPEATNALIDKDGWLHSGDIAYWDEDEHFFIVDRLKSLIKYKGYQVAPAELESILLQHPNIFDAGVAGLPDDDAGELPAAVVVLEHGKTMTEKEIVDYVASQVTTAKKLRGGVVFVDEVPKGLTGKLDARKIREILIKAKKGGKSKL
Assay: qHTS assay to identify small molecule inhibitors of firefly luciferase (AID 1224835); further: nearly all actives have a fitted effect of over 25% in size
Conditions: purified P. pyralis luciferase, luminescence inhibition; series mostly up to 115 µM; activity change, negative = inhibition: at the top concentration
Outline: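 Inhibition of purified Photinus luciferase is measured by luminescence. Substrate levels (D-luciferin, ATP) sit at their KM values. Each compound is tested in a concentration series.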

Compound | activity change, negative = inhibition
CC(C)(C)c1nnc(NS(=O)(=O)c2ccccc2)s1 | -1.93% [at 52.9 µM]
c1ccc(CC2=NCCN2)cc1 | -2.11% [at 52.9 µM]
CCCCCCCCCCCCN(CCCCCCCCCCCC)CCCCCCCCCCCC | 4.08%
COC(C)(C)CCCC(C)CC=O (configuration not stated) | -0.467%
C=CCS(=O)(=O)O | -0.272%
COCCCOCCCOC | -4.21%
NS(=O)(=O)c1ccc(C(=O)O)cc1 | -0.439% [at 52.9 µM]
COc1c(N2C[C@@H]3CCCN[C@@H]3C2)c(F)cc2c(=O)c(C(=O)O)cn(C3CC3)c12 | -0.51% [at 52.9 µM]
COC(=O)c1ccc(C)cc1C1=NC(C)(C(C)C)C(=O)N1 (configuration not stated) | 0.138%
CS(=O)(=O)O | 2.75%
CC(=O)c1ccccc1O | 0.188%
Cc1ccc(C#N)cc1 | -3.66%
O=C(O)c1ccccc1OP(=O)(O)O | -1.37% [at 52.9 µM]
O=c1[nH]c(=O)n([C@H]2C[C@H](O)[C@@H](CO)O2)cc1I | -2.31% [at 52.9 µM]
CC(C)NC(=O)NC(C)C | 0.483%
CCOC(=O)[C@H](CCc1ccccc1)N[C@@H](C)C(=O)N1[C@H](C(=O)O)C[C@@H]2CCC[C@@H]21 | -2.15% [at 52.9 µM]
COc1cc(C(=O)N2CCCCCCC2)cc(OC)c1OC | -0.847% [at 52.9 µM]
O=C(O)CCCc1ccccc1 | -0.161% [at 52.9 µM]

Compound | activity change, negative = inhibition
CO/N=C(/C(=O)N[C@@H]1C(=O)N2C(C(=O)OCOC(=O)C(C)(C)C)=C(C)CS[C@H]12)c1csc(N)n1 | -1.61% [at 52.9 µM]
Cc1cc2c(cc1S(N)(=O)=O)S(=O)(=O)CCC2 | 5.87% [at 52.9 µM]
Cc1cc(O)cc2c1O[C@](C)(CCC[C@H](C)CCC[C@H](C)CCCC(C)C)CC2 | -0.173% [at 52.9 µM]
CCOC(=O)c1c(C)n(C)c2ccc(O)cc12 | -4.05% [at 52.9 µM]
O=C(CCCN1CCN(c2ccccn2)CC1)c1ccc(F)cc1 | -2.4% [at 52.9 µM]
CCS(=O)(=O)c1ccc(OC)c(C(=O)OC)c1 | 2.03% [at 52.9 µM]
CC1=CC(C)C(C=O)CC1 (configuration not stated) | 0.564%
CCOC(=O)C(=O)OCC | 1.29%
Cn1c(N)c(N=O)c(=O)n(C)c1=O | -3.94%
Cc1sccc1Br | -1.46% [at 52.9 µM]
CCCCCSCCCCC | 2.45%
CC(=O)OCC(=O)[C@@]1(O)CCC2C3CCC4=CC(=O)CC[C@]4(C)C3[C@@H](O)C[C@@]21C (some centres not stated) | 3.92% [at 52.9 µM]
O=Cc1cccc([N+](=O)[O-])c1 | -7.84%
CN(C(=O)c1c(O)c2ccccc2n(C)c1=O)c1ccccc1 | -3.34% [at 52.9 µM]
CC(C)CCCC(C)N (configuration not stated) | -0.832% [at 52.9 µM]
CCCCOCCOCCOCCCC | 0.0685%
NS(=O)(=O)c1cc(C(=O)O)cc(N2CCCC2)c1Oc1ccccc1 | -1.3% [at 52.9 µM]

Source: PubChem BioAssay (Tox21)
